Reference: PubChem BioAssay
Active and inactive are the calls of the source.

Experiments:
[1] = tested on: Plasmodium falciparum Sir2 (PF13_0152, Sir2A); test: pfSir2 binders on small-molecule microarrays, primary screen, biochemical, small-molecule microarray, 635 nm fluorescence (AID 1098); details: small-molecule microarray binding, fluorescence 635 nm; higher = more signal;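 also: score merges spot fluorescence intensity with its signal-to-noise ratio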
[2] = small-molecule microarray binders of probe aDKK1, primary screen, biochemical, biotinylated probe, 635/667 nm fluorescence (AID 1099); details: higher = more signal;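 also: score merges 667nm spot fluorescence with signal to noise across triplicate slides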
[3] = small-molecule microarray binders of probe aCHRDL2, primary screen, biochemical, biotinylated probe, 635/667 nm fluorescence (AID 1100); details: higher = more signal
[4] = splicing luciferase reporter signal modulators, primary screen, spliceosome inhibition project, cell-based, HEK293, splice +/- reporter (AID 1101); details: luminescence, 24 h, higher = more signal, called active from +8 up or from −8 down;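 also: HEK293 cells carrying a splicing-competent luciferase reporter gene; test concentration not given here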
[5] = target: Fibroblast growth factor 10 (Homo sapiens) (UniProt O15520); test: FGF10 binders on small-molecule microarrays, primary screen, biochemical, small-molecule microarray, 635 nm fluorescence (AID 1102); details: FGF10 binding, fluorescence 635 nm, higher = more signal
[6] = tested on: glycogen synthase kinase-3 (GSK3A per assay name; protocol says GSK3B); test: GSK3 binders on small-molecule microarrays, primary screen, biochemical, small-molecule microarray, 635 nm fluorescence, GSK3A (AID 1103); details: small-molecule microarray binding, fluorescence 635 nm; higher = more signal; also: the record names both GSK3A and GSK3B
[7] = target: Epidermal growth factor receptor (Homo sapiens) (UniProt P00533); test: EGFR binders on small-molecule microarrays, primary screen, biochemical, small-molecule microarray, 635 nm fluorescence (AID 1104); details: EGFR binding, higher = more signal;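 also: score merges 667 nm emission intensity with spot signal to noise over triplicate slides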
[8] = target: Follistatin-related protein 3 (Homo sapiens) (UniProt O95633); test: FSTL3 binders on small-molecule microarrays, primary screen, biochemical, small-molecule microarray, 635 nm fluorescence (AID 1105); details: FSTL3 binding, higher = more signal;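 also: score merges emission near 667 nm and signal to noise per printed spot across three slides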
[9] = target: Dickkopf-related protein 1 (Homo sapiens) (UniProt O94907); test: DKK1 binders on small-molecule microarrays, primary screen, biochemical, small-molecule microarray, 635 nm fluorescence scan (AID 1106); details: DKK1 binding, higher = more signal;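 also: score merges emission near 667 nm with signal to noise over three replicate slides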
[10] = tested on: Inhibin beta A chain (activin A); test: INHBA (activin A) binders on microarrays, primary screen, biochemical, small-molecule microarray, 635 nm fluorescence scan (AID 1107); details: small-molecule microarray binding, higher = more signal;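 also: mouse activin A protein probed at 4.33 µg/mL on printed slides; score merges bound-protein fluorescence near 667 nm with spot signal-to-noise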
[11] = tested on: Human papillomavirus type 1a protein E7 (residues 44-93); test: HPV1a E7 fragment binders on microarrays, primary screen, biochemical, small-molecule microarray, residues 44-93, 635 nm fluorescence (AID 1108); details: small-molecule microarray binding, fluorescence 635 nm; higher = more signal;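 also: E7 fragment applied at 1 µg/mL in TBST for 1 h at 4 C; score combines spot fluorescence with its signal to noise ratio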
[12] = modulators of HCV replicon luciferase signal, primary screen, HCV replication inhibitor project, Huh7 cells, luciferase reporter (AID 1109); details: 48 h, higher = more signal;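 also: huh7 hepatoma cells harbouring a luciferase neomycin HCV replicon reporter; luciferase luminescence as measure of HCV replicon replication; test concentration not given here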
[13] = target: Left-right determination factor 2 (Homo sapiens) (UniProt O00292); test: LEFTY2 binders on small-molecule microarrays, primary screen, biochemical, small-molecule microarray, 635 nm fluorescence scan (AID 1110); details: LEFTY2 binding, higher = more signal
[14] = target: Calmodulin-1 (Homo sapiens) (UniProt P0DP23); test: CALM1 binders on microarrays, EGTA buffer, profiling panel, biochemical, small-molecule microarray, Cy5-labelled CALM1 (AID 1111); details: Cy5-CALM1 binding fluorescence, higher = more signal;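 also: labelled calmodulin applied in Tris saline Tween buffer holding calcium plus EGTA and DTT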
[15] = target: Calmodulin-1 (Homo sapiens) (UniProt P0DP23); test: calcium-bound CALM1 binders on microarrays, profiling panel, artefact control for SMM control-protein annotation, biochemical, small-molecule microarray, Cy5-labelled CALM1, plus calcium (AID 1112); details: Cy5-CALM1 binding fluorescence, higher = more signal;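 also: score merges spot fluorescence with signal to noise from triplicate slides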
[16] = small-molecule microarray binders of probe aWnt5a, primary screen, biochemical, biotinylated probe, 635/667 nm fluorescence (AID 1113); details: higher = more signal;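 also: score merges 667 nm fluorescence intensity with signal-to-noise per printed feature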
[17] = small-molecule microarray binders of probe aShh, primary screen, biochemical, biotinylated probe, 635/667 nm fluorescence (AID 1114); details: higher = more signal;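 also: probe is biotin-labelled aShh protein from a stem cell growth factor screen; measures binding of labelled protein to compounds printed on the slide; score merges feature fluorescence at 667 nm with signal-to-noise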
[18] = small-molecule microarray binders of probe aNog, primary screen, biochemical, biotinylated probe, 635/667 nm fluorescence (AID 1115); details: higher = more signal;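 also: probe is biotinylated aNog protein used at 0.15 µg/mL for 1 h at 4 C; z-score combines 667 nm fluorescence of each spot with its signal to noise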
[19] = target: Torsin-1A-interacting protein 1 (Homo sapiens) (UniProt Q5JTV8); test: LAP1 binders from COS7 cell lysate, primary screen, small-molecule microarray, 635/667 nm fluorescence (AID 1116); details: COS7-hLAP1 lysate binding, 635 nm fluorescence, higher = more signal
[20] = target: Alpha-bungarotoxin (Bungarus multicinctus) (UniProt P60615); test: alpha-bungarotoxin binders on microarray, profiling panel, artefact control for SMM control protein annotation, biochemical, small-molecule microarray, Alexa647 label, 635/667 nm fluorescence (AID 1117); details: alpha-BTX-A647 binding fluorescence, higher = more signal
Sequence of Alpha-bungarotoxin (Bungarus multicinctus) (P60615 whole entry, looked up): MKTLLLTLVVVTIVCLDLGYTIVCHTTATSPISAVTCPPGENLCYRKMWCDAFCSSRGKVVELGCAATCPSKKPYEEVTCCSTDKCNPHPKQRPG

Sequence of Epidermal growth factor receptor (Homo sapiens) (P00533 whole entry, looked up): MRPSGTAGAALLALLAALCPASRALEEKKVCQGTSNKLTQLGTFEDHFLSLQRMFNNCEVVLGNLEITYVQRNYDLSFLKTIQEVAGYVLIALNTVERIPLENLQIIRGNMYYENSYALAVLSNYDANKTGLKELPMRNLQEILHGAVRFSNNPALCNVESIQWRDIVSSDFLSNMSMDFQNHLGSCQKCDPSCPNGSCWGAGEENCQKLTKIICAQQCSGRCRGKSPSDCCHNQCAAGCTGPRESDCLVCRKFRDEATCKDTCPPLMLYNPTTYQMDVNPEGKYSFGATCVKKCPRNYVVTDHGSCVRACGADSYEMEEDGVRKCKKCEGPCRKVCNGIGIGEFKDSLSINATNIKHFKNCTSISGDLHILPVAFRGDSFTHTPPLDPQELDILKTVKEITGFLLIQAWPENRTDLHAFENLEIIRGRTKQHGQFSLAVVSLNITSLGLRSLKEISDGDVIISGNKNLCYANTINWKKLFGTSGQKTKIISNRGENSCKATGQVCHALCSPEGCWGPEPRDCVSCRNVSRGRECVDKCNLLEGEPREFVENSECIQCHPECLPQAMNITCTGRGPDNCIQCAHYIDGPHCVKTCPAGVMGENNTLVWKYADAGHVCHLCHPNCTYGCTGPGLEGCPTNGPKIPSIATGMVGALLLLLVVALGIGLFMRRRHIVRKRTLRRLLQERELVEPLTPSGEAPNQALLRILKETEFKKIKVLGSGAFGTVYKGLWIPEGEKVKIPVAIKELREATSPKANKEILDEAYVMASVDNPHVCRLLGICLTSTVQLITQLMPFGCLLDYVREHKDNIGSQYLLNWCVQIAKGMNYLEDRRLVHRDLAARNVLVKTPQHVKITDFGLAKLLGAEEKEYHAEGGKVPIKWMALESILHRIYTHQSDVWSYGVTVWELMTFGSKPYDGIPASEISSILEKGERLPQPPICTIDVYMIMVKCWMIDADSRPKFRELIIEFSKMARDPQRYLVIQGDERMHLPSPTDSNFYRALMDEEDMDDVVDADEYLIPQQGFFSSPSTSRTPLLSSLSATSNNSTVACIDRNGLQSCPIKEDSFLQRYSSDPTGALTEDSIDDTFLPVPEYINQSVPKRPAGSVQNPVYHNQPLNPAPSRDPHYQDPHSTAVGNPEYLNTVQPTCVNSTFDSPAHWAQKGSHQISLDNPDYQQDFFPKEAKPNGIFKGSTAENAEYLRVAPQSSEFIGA
Sequence of Torsin-1A-interacting protein 1 (Homo sapiens) (Q5JTV8 whole entry, looked up): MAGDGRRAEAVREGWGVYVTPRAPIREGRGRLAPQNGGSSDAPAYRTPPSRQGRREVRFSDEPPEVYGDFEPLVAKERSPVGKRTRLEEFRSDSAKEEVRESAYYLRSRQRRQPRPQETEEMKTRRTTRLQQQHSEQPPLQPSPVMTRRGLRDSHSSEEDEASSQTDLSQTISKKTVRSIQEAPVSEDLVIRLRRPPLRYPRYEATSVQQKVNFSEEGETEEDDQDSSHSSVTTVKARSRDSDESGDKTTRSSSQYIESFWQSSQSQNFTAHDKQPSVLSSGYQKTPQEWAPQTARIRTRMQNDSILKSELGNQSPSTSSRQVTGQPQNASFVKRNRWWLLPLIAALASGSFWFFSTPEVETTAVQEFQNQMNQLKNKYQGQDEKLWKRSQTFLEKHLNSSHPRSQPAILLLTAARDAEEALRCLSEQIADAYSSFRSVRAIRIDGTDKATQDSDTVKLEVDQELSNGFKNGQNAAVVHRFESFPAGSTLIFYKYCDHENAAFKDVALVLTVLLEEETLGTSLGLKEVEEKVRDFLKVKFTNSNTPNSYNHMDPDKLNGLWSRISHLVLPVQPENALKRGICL
Sequence of Left-right determination factor 2 (Homo sapiens) (O00292 whole entry, looked up): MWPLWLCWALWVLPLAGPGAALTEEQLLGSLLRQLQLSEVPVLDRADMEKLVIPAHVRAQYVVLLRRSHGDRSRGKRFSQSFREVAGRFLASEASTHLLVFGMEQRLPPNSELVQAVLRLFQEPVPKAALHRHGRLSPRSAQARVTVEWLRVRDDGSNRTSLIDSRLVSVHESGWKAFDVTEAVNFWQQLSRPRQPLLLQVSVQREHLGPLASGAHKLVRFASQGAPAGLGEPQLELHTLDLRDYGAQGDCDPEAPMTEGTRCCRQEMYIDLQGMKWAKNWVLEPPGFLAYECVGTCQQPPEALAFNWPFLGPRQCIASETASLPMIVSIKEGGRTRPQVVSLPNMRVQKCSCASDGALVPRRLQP
Sequence of Dickkopf-related protein 1 (Homo sapiens) (O94907 whole entry, looked up): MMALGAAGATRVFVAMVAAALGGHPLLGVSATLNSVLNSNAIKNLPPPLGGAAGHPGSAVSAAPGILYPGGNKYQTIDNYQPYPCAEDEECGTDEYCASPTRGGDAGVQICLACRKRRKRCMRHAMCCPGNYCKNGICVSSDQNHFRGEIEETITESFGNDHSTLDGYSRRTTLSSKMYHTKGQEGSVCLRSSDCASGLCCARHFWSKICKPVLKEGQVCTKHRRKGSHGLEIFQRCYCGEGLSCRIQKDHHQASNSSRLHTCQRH
Sequence of Follistatin-related protein 3 (Homo sapiens) (O95633 whole entry, looked up): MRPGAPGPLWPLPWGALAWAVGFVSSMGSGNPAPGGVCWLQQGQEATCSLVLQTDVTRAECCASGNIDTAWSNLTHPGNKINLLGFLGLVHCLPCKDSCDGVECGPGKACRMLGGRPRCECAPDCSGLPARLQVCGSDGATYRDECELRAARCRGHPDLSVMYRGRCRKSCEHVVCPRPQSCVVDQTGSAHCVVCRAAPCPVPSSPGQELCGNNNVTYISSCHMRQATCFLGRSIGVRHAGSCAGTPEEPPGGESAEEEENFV
Sequence of Fibroblast growth factor 10 (Homo sapiens) (O15520 whole entry, looked up): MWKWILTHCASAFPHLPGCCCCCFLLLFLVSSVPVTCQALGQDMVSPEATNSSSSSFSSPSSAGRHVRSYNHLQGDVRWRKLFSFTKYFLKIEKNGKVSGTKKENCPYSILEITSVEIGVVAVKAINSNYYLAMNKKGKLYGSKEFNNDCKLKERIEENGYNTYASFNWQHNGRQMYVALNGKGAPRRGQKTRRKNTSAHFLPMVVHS

Compound | composite z-score [1] | composite z-score [2] | composite z-score [3] | z-score [4] | composite z-score [5] | composite z-score [6] | composite z-score [7] | composite z-score [8] | composite z-score [9] | composite z-score [10] | composite z-score [11] | z-score [12] | composite z-score [13] | composite z-score [14] | composite z-score [15] | composite z-score [16] | composite z-score [17] | composite z-score [18] | composite z-score [19] | composite z-score [20]
CCOC(=O)C[C@H]1[C@H](OC(=O)c2ccccc2-c2ccccc2)[C@@H](NC(=O)c2ccc3ccccc3c2)c2cc(OCCCO)ccc2N1C(=O)c1ccc2ccccc2n1 | -0.0144 | -0.228 | -0.154 | 0.411 (inactive) | 0.533 | 0.119 | 0.289 | 0.521 | -0.0224 | 0.282 | 1.12 | -1.08 | 0.043 | 0.0796 | -0.122 | -0.0441 | -0.214 | -0.364 | 0.4 | 0.164
O=C1c2ccccc2[C@@]2(Cc3ccccc3N(Cc3ccccc3)C2=O)[C@H](c2ccc(CO)cc2)N1C1CCCCC1 | 1.3 | -0.367 | -0.292 | -0.322 (inactive) | 0.831 | 0.152 | 0.131 | 0.41 | 0.662 | 0.784 | 0.438 | -0.717 | 0.186 | 0.0329 | -0.105 | -0.202 | 0.0062 | -0.444 | -0.345 | 0.0868
CC(C)c1ccc(NN2C(C(O)c3cccc(O)c3)C=CC3C(=O)N(c4ccccc4)C(=O)C32)cc1 (stereo not given) | 0.996 | 0.808 | 0.835 | 0.689 (inactive) | 1.39 | 1.27 | 0.373 | 1.05 | -0.0143 | -0.251 | 1.43 | 0.141 | -0.136 | 1.93 | 0.904 | -0.0583 | 0.0588 | 1.78 | 1.5 | 1.31
COc1c(C)cc(-c2cc3c(c(-c4ccc(Oc5ccccc5)cc4)n2)[Si](C(C)C)(C(C)C)OC3)cc1C | -0.486 | 0.187 | 0.0857 | 0.391 (inactive) | 0.0668 | -0.278 | 0.168 | -0.069 | 0.0431 | 0.51 | -0.0076 | -0.382 | -0.0065 | 0.354 | 0.777 | -0.0721 | -0.138 | -0.111 | -0.0839 | 0.327
CN(C)C(=O)[C@]1(CCC(=O)OC(C)(C)C)N=C(c2ccc(OCCCO)cc2)O[C@@H]1c1ccccc1N=[N+]=[N-] | 1.44 | 0.533 | 0.863 | -0.194 (inactive) | 1.25 | 1.33 | 0.17 | 0.644 | -0.394 | 0.252 | 1.54 | 0.929 | -0.12 | 1.22 | 0.463 | 0.173 | 0.14 | 1.02 | 2.07 | 1.36
CCCCCN1CC=CC23O[C@@H]4/C=C\CCC(C)OC(=O)C4[C@H]2C(=O)N(CCCCCO)[C@@H]3C1=O (stereo not given in full) | 0.16 | -0.499 | -0.0779 | -0.228 (inactive) | -0.57 | -0.77 | 0.361 | -0.501 | -1.07 | -0.362 | -1.38 | 0.0822 | -0.594 | -0.476 | -0.561 | -0.298 | -0.147 | -0.24 | -0.912 | -0.937
CC(C)N1CC=CC23O[C@@H]4C=CCOC(=O)[C@@H]4[C@H]2C(=O)N(CCO)[C@@H]3C1=O (stereo not given in full) | 1.58 | -0.256 | 0.651 | -0.262 (inactive) | -1.61 | -0.897 | -0.859 | -0.447 | -1.61 | -0.223 | 0.723 | -0.0497 | -1.65 | -0.248 | 0.641 | -0.206 | -0.11 | -0.178 | 0.0566 | -1.15
CCC(CC)C(O)C1C=CC2C(=O)N(c3ccccc3)C(=O)C2N1Nc1ccc(C#N)cc1 (stereo not given) | 0.82 | 1.29 | 0.705 | 1.22 (inactive) | 0.783 | 1.27 | 0.231 | 0.78 | -0.197 | 0.794 | 1.46 | 0.106 | 0.0717 | 1.67 | 0.55 | 0.275 | 0.57 | 1.78 | 0.602 | 1.08
C=C(CCCC)/C(=C/C[C@H](OC(C)=O)c1ccc(CO)o1)c1cnc2ccccc2c1 | 1.11 | -0.179 | -0.531 | -0.276 (inactive) | 1.35 | 1.21 | 0.497 | 1.49 | 0.601 | 1.69 | 1.39 | -1.54 | 0.487 | 0.229 | -0.693 | -0.0478 | 0.292 | -0.28 | -0.092 | 1.73
C=CCOC(=O)[C@H]1[C@@H]2C(=O)O[C@@H](c3ccccc3)[C@@H](c3ccccc3)N2[C@@H](c2ccc(OCCOC(=O)[C@@H]3C[C@@H]4C(=O)NCC(=O)N4[C@@H]3c3ccc(O)cc3)cc2)[C@]12C(=O)Nc1ccccc12 | 1.24 | -0.206 | -0.167 | -1.15 (inactive) | 1.14 | 1.19 | 0.457 | 1.34 | 0.535 | 0.217 | 0.919 | -1.34 | 0.733 | 0.325 | 0.0637 | -0.0573 | -0.0192 | -0.0216 | 0.609 | -0.195
